Source: PubChem BioAssay AID2685 (National Center for Advancing Translational Sciences (NCATS), 2010)
Among all 320,000 compounds or so, about 2,100 (0.66%) were called active. Not shown: some 53% with an inconclusive outcome. The call rests on the fitted dose curve; in most records, active means well fitted inhibition curve with a large enough effect in the signal ratio, with a control signal flat (not every such curve was filed as active); inconclusive means small, poorly fitted or top-dose-only effect, or effect the other way, or a change in a side signal; inactive means flat fitted curve, though single readings scatter; the % refers to the signal ratio. The list comes from a sample in which actives are over-represented; it also holds similar structures and randomly drawn compounds.

Experiment: qHTS Assay for Lipid Storage Modulators in Drosophila S3 Cells;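 on cell number change: cells counted by Cell Tracker Red CMTPX staining in the red channel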; on lipid storage change, negative = inhibition: on the % scale 0 is the no-effect control and ±100 the full control effect
Conditions: BODIPY lipid droplet fluorescence, 18-24 h, cells fed with added oleic acid; cell number change: measured here: cell count max response; series mostly up to 46.1 µM
Method in brief: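 Drosophila S3 cells loaded with oleic acid (400 uM, as added) and compounds at several concentrations; lipid droplets imaged by 488-nm laser-scanning cytometry, 500–530 nm intensity and object ratio to cell channel. Percent activity normalized to 20 uM Triacsin C.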
Potency means the concentration at half of the fitted maximal effect.

| SMILES | Potency | cell number change | lipid storage change, negative = inhibition |
| --- | --- | --- | --- |
| Cc1cc(C(=O)COC(=O)/C=C/c2cccc(F)c2)c(C)n1C | inactive | 5.66% | – |
| CCc1cc(=O)oc2c(C)c(OCC(=O)N3CCC(C(=O)O)CC3)ccc12 | inactive | -9.69% | – |
| Cc1ccc(S(=O)(=O)N2CCN(S(=O)(=O)N3CCC(C)CC3)CC2)c(C)c1 | inactive | 12.8% | – |
| O=C(Nc1ccc(Cl)cn1)Nc1ccc(Cl)cn1 | inactive | – | – |
| CC(C)N1C/C(=C/c2cccnc2)C(=O)/C(=C/c2cccnc2)C1 | 23.1 µM (active) | -15.1% | – |
| COC(=O)c1c(N)sc(C(=O)N2CCOCC2)c1C | inactive | 8.28% | – |
| Cc1nn(-c2ccccc2)c(=S)n1-c1ccccc1 | 32.6 µM (active) | -7.47% | – |
| Cc1nn(C)cc1C(C(=O)NC1CCCCC1)N(CCc1ccccc1)C(=O)c1cnccn1 (centres undefined) | inactive | 19.3% | – |
| Cc1cccc(-c2ccc3ncnc(N(C)Cc4ccco4)c3c2)c1 | inactive | -20.6% | – |
| CCN1C(=O)[C@@H]2[C@@H](c3ccc(-c4ccccc4)cc3)N3CCCC[C@@]3(C(=O)OC)[C@@H]2C1=O | inactive | 15.8% | – |
| COc1ccc2c(c1)c(CC(=O)Nc1cccc(S(N)(=O)=O)c1)c(C)n2C(=O)c1ccc(Cl)cc1 | inactive | -13.5% | – |
| CC1(C)Cc2cccc(OCC(=O)NCc3ccc(F)cc3)c2O1 | inactive | 2.51% | – |
| CCOC(=O)c1c(C)nc2c3ccccc3ccn12 | inactive | -20.3% | – |
| CCOC(=O)C1CCN(c2ccc([N+](=O)[O-])cc2)CC1 | inactive | -12% | – |
| CCOc1ccccc1N1C(=O)c2ccc(C(=O)Nc3cccnc3)cc2C1=O | inactive | – | – |
| COc1ccc(N2C(=S)N=C(Nc3cccc(C)c3)C23CCCCC3)cc1 | inactive | -6.29% | – |
| COc1ccc(N2CCN(C(=O)CN3C(=O)NC(C)(C4CC4)C3=O)CC2)cc1 (centres undefined) | inactive | -22.3% | – |
| O=C(COc1ccc(Cl)cc1Cl)N/N=C/c1ccc(OC2OC(CO)C(O)C(O)C2O)cc1 (centres undefined) | inactive | 14.9% | – |
| CCOC(=O)C(NC(=O)c1ccc(F)cc1)(Nc1nnc(C)s1)C(F)(F)F (centres undefined) | inactive | 2.37% | – |
| O=C(CC1C(=O)NCCN1Cc1ccc(-c2ccccc2)cc1)NCCOc1cccnc1 (centres undefined) | inactive | -0.0435% | – |
| COc1ccc(OCCCC(=O)Nc2cc([N+](=O)[O-])ccc2C)cc1 | 14.6 µM (active) | -3.49% | – |
| Cc1ccc(OCc2nnc(NC(=O)OCC(C)C)s2)c(C)c1 | inactive | – | – |

| SMILES | Potency | cell number change | lipid storage change, negative = inhibition |
| --- | --- | --- | --- |
| Cc1ccc(-c2cc(C(F)(F)F)n3ncc(C(=O)O)c3n2)cc1 | inactive | -10.1% | – |
| Cc1cc(Nc2c(C)n(C)n(-c3ccccc3)c2=O)c2ccccc2n1 | inactive | -23.8% | – |
| Cc1ccc(NC(=O)c2cccc(N3C(=O)C4C5CCC(C5)C4C3=O)c2)c(C)c1 (centres undefined) | inactive | 26.1% | – |
| CC[C@@H](C)[C@@H](C(=O)N1CCN(C(=O)OC(C)(C)C)CC1)n1cc(CCCN=C(NC(=O)OC(C)(C)C)NC(=O)OC(C)(C)C)nn1 | inactive | -5.51% | – |
| COc1cc(CC(=O)OCC(=O)NC2CCCCC2C)cc(OC)c1OC (centres undefined) | inactive | -2.51% | – |
| CC(=O)Oc1ccc(N2C(=O)[C@@H]3[C@H](C2=O)[C@H]2c4ccccc4C=NN2[C@@H]3C(C)=O)cc1 | inactive | 17.5% | – |
| COc1ccc(/C=C2/Sc3ccc(C(=O)N4CCc5ccccc5C4)cc3NC2=O)cc1 | inactive | 0.0626% | – |
| CC(C)CN=C(NS(=O)(=O)c1ccccc1)C(Cl)(Cl)Cl | 18.4 µM (active) | – | – |
| O=C(CSc1ncn[nH]1)Nc1cc(S(=O)(=O)N2CCCC2)ccc1Cl | inactive | – | – |
| Cc1ccc2nc(SCC(=O)Nc3cc(C)on3)nc(=O)n2c1 | – | 23.9% | -10.5% [at 0.0737 µM] (inactive) |
| COc1ccccc1NC(=O)C(=O)c1cn(CC(=O)N2CCCC2)c2ccccc12 | inactive | 8.26% | – |
| CC(C)(C)c1[nH]ncc1[N+](=O)[O-] | inactive | -8.1% | – |
| COc1ccc(OC)c(NC2=NC3(CCCC3)N=C(N)N2)c1 | inactive | -7.97% | – |
| N=c1c(C(=O)NCc2ccco2)cc2c(=O)n3ccccc3nc2n1Cc1ccccc1 | inactive | -4.14% | – |
| CC(C)CCn1c(CN(C)Cc2ccccc2)nc2c1c(=O)n(C)c(=O)n2C | inactive | -8.94% | – |
| O=C1NC(c2ccccc2Cl)Nc2ccccc21 (centres undefined) | inactive | -2.9% | – |
| COc1ccc(CCC(=O)OCC(=O)Nc2ccccc2)cc1 | inactive | 3.15% | – |
| Cc1ccc(SCc2cc(=O)n3ccsc3n2)c(C)c1 | inactive | -12.5% | – |
| CC(=O)NCCC(=O)Nc1nc(-c2ccccc2Cl)cs1 | inactive | – | – |
| CCc1cccc(NC(=O)CCCN2C(=O)C(c3ccccc3)Oc3cccnc32)c1 (centres undefined) | 20.6 µM (active) | 12% | – |
| CN1CCN(C(=O)/C(=C\c2ccccc2)c2ccccc2)CC1 | 18.4 µM (active) | -17.9% | – |
| Cc1cc(NC(=O)CCC(=O)N(CC(=O)NCC2CCCO2)c2ccc(Cl)c(Cl)c2)no1 (centres undefined) | inactive | 10.4% | – |

| SMILES | Potency | cell number change | lipid storage change, negative = inhibition |
| --- | --- | --- | --- |
| C=Cn1cc[n+](CC(=O)c2ccc(Br)s2)c1 | inactive | -18.1% | – |
| CC(Sc1cnccn1)C(=O)O (centres undefined) | inactive | -4.62% | – |
| Cc1cccc(C)c1OCC(=O)N1CC2(C)CC1CC(C)(C)C2 (centres undefined) | inactive | 24% | – |
| CCCN(c1ccccc1F)S(=O)(=O)c1cc(-c2cc(C)no2)ccc1OC | 4.61 µM (active) | -29.5% | – |
| O=C(CCNC(=O)N1CC(=O)Nc2ccccc21)Nc1ccc(Br)cc1F | inactive | -22.5% | – |
| COc1ccc(CN2CCN(C)CC2)cc1OCc1ccccc1 | 18.4 µM (active) | -3.92% | – |
| CC(=O)N(CCCN(C)C)Cc1ccccn1 | inactive | 6.64% | – |
| COc1cccc(/C(C)=N/NC(=O)c2cc(-c3cccnc3)nc3ccccc23)c1 | inactive | 11.2% | – |
| CC(=O)c1cccc(NC(=O)N2CCN(S(C)(=O)=O)CC2)c1 | 11.6 µM (active) | – | – |
| COCCCNC(=O)CCC(=O)NNc1nc2ccccc2c2nc(-c3ccccc3)nn12 | inactive | 5.05% | – |
| CCC(=O)Nc1ccc2oc(-c3cccnc3)nc2c1 | inactive | 17.6% | – |
| CC(C)(C)c1ccc(C(=O)Nc2cccc3ncccc23)cc1 | 14.6 µM (active) | – | – |
| CC(NC(=O)c1ccncc1)C(c1cccs1)N1CCOCC1 (centres undefined) | inactive | 1.4% | – |
| Cc1ccc(S(=O)(=O)N2CCC(C(=O)OCC(=O)N3CCc4ccccc43)CC2)cc1 | 7.31 µM (active) | -18.3% | – |
| COC(=O)c1ccc(-n2c(C)nc(=O)c(-c3ccccc3)c2C)cc1 | inactive | 0.97% | – |
| COC(=O)CNC(=O)COc1ccccc1 | 25.9 µM (active) | 0.31% | – |
| Cc1ccc(S(=O)(=O)Cc2nnnn2-c2ccccc2)cc1 | inactive | -3.66% | – |
| CC(=O)Nc1ccc(S(=O)(=O)NC2CC2)cc1 | inactive | -7.3% | – |
| CCOC(=O)C1=C(CBr)NC(=O)NC1C (centres undefined) | inactive | -12.6% | – |
| CCCCc1c(O)nc2sc3cc(OC)ccc3n2c1=O | 10.3 µM (active) | 9.25% | – |
| CN(C(=O)COc1ccccc1)C1CCS(=O)(=O)C1 (centres undefined) | inactive | -15.6% | – |
| N#Cc1ccc(OCC(=O)N/N=C/C2CC=CCC2)cc1 (centres undefined) | inactive | 18.8% | – |
